# Reference: PubChem BioAssay (EPA / NIEHS)
# Inconclusive results are not listed. More than one record can exist for a structure, and the calls need not agree. Activity calls are given as the source filed them. The calls were made as follows: active = hit-call score of the fitted dose curve at least 0.9, where 1 is the maximum; inconclusive = response in the unintended direction; inactive = score below 0.9.
# How the values were obtained:
# [1] = molecular target: human Matrix Metalloproteinase-1 (MMP1), MMP1 (gene 4312) (UniProt P03956); test: NVS_ENZ_hMMP1: NovaScreen (NVS) Enzymatic Assay for human Matrix Metalloproteinase-1 (MMP1) (AID 2283181)
# Sequence of human Matrix Metalloproteinase-1 (MMP1), MMP1 (gene 4312) (P03956 whole entry, looked up): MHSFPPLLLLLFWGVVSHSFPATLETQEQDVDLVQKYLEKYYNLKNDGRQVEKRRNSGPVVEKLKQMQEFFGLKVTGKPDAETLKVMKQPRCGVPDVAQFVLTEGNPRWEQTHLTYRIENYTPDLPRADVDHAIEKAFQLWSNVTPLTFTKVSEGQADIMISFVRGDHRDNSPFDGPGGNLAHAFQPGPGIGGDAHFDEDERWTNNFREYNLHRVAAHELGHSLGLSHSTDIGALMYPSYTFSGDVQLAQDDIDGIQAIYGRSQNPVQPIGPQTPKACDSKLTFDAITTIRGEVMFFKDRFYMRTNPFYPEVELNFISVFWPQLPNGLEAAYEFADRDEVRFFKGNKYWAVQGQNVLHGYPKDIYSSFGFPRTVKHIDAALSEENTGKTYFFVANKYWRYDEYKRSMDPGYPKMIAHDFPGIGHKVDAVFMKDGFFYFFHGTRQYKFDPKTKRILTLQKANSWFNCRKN
# Summary of the method: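 Human MMP1 enzyme activity measured by fluorescence 1 h after dosing, cell-free, with a specific substrate. Screened in duplicate at 25 uM; hits (e.g. 30% inhibition) run in concentration-response up to 50 uM; loss of signal versus DMSO.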
# [2] = molecular target: human Matrix Metalloproteinase-9 (MMP9), MMP9 (gene 4318) (UniProt P14780); test: NVS_ENZ_hMMP9: NovaScreen (NVS) Enzymatic Assay for human Matrix Metalloproteinase-9 (MMP9) (AID 2283190);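 also: cell-free recombinant MMP9 protease activity read by fluorescent substrate signal; active means inhibition seen as loss of fluorescence signal versus DMSO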
# Sequence of human Matrix Metalloproteinase-9 (MMP9), MMP9 (gene 4318) (P14780 whole entry, looked up): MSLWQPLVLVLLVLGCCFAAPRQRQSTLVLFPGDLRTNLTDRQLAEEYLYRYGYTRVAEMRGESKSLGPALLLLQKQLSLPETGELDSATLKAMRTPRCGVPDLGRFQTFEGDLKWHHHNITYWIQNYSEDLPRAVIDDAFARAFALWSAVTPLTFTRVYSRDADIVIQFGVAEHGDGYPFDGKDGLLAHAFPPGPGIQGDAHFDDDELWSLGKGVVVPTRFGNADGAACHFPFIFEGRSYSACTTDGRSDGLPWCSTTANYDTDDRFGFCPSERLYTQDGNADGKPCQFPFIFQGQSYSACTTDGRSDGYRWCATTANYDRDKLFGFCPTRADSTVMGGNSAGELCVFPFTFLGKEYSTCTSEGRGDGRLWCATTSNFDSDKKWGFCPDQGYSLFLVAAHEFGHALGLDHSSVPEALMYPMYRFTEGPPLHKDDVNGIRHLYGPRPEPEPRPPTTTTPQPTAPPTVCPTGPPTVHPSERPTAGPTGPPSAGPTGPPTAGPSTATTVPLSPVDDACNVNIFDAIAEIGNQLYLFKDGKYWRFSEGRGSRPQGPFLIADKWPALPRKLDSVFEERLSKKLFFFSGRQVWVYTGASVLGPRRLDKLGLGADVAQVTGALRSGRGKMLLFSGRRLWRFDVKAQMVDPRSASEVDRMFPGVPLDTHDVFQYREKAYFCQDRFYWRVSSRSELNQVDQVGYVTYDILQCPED
# Summary of the method: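 Inhibition was scored as loss of fluorescence signal against DMSO controls. The recombinant protease was exposed to chemicals for 1 hour before reading; initial testing used 25 uM in duplicate.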
# [3] = molecular target: Collagenase 3 (Homo sapiens) (UniProt P45452); test: NVS_ENZ_hMMP13: NovaScreen (NVS) Enzymatic Assay for human Matrix Metalloproteinase-13 (MMP13) (AID 2283182)
# Summary of the method: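 Recombinant MMP13 cleaving fluorescent substrate, cell-free, measured 1 h after dosing. Primary duplicate screen at 25 uM; actives tested in concentration-response up to 50 uM; loss of signal relative to DMSO.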
# [4] = molecular target: human Matrix Metalloproteinase-2 (MMP2), MMP2 (gene 4313) (UniProt P08253); test: NVS_ENZ_hMMP2: NovaScreen (NVS) Enzymatic Assay for human Matrix Metalloproteinase-2 (MMP2) (AID 2283184)
# Sequence of human Matrix Metalloproteinase-2 (MMP2), MMP2 (gene 4313) (P08253 whole entry, looked up): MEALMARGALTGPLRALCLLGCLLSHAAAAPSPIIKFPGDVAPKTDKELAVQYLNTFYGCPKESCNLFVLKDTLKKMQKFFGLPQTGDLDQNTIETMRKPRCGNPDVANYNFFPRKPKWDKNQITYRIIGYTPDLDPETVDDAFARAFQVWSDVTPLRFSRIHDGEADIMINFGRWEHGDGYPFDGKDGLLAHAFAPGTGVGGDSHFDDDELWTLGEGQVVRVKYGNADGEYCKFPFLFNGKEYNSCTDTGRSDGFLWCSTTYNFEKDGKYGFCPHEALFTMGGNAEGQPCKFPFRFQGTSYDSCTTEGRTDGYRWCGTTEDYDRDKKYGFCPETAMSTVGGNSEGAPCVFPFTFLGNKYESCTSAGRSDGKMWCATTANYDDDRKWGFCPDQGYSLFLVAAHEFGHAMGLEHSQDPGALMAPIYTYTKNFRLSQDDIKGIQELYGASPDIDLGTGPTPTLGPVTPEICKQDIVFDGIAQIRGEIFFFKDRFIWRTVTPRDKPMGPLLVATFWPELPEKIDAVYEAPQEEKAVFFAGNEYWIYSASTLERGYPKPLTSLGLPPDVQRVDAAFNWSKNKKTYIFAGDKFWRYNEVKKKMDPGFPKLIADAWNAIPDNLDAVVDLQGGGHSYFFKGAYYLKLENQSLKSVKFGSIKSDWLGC
# Summary of the method: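 Cell-free recombinant MMP2 activity with a fluorescent substrate, read 1 h after dosing. Primary screen in duplicate at 25 uM; actives then run in concentration series; loss of signal fitted versus DMSO.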
# [5] = molecular target: human Matrix Metalloproteinase-3 (MMP3), MMP3 (gene 4314) (UniProt P08254); test: NVS_ENZ_hMMP3: NovaScreen (NVS) Enzymatic Assay for human Matrix Metalloproteinase-3 (MMP3) (AID 2283185)
# Sequence of human Matrix Metalloproteinase-3 (MMP3), MMP3 (gene 4314) (P08254 whole entry, looked up): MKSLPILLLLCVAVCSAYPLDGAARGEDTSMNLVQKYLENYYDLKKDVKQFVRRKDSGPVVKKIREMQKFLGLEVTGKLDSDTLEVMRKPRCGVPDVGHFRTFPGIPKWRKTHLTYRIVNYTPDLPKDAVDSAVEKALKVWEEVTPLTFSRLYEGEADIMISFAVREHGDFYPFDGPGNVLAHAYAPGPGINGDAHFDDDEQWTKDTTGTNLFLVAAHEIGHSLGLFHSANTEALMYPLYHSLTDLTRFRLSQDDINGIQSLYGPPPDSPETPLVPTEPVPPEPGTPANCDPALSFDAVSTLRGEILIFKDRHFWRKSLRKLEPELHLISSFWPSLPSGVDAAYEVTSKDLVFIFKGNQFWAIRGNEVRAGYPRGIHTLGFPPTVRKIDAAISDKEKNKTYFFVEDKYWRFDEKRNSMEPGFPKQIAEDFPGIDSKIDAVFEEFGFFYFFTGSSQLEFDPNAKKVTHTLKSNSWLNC
# Summary of the method: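 Cell-free recombinant human MMP3 activity, fluorescence intensity read 1 h after dosing. Primary screen duplicate at 25 uM, actives retested in concentration series; loss of signal vs DMSO baseline.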
# [6] = molecular target: human Phosphodiesterase 4A1 (PDE4A1), PDE4A (gene 5141) (UniProt P27815); test: NVS_ENZ_hPDE4A1: NovaScreen (NVS) Enzymatic Assay for human Phosphodiesterase 4A1 (PDE4A1) (AID 2283191)
# Sequence of human Phosphodiesterase 4A1 (PDE4A1), PDE4A (gene 5141) (P27815 whole entry, looked up): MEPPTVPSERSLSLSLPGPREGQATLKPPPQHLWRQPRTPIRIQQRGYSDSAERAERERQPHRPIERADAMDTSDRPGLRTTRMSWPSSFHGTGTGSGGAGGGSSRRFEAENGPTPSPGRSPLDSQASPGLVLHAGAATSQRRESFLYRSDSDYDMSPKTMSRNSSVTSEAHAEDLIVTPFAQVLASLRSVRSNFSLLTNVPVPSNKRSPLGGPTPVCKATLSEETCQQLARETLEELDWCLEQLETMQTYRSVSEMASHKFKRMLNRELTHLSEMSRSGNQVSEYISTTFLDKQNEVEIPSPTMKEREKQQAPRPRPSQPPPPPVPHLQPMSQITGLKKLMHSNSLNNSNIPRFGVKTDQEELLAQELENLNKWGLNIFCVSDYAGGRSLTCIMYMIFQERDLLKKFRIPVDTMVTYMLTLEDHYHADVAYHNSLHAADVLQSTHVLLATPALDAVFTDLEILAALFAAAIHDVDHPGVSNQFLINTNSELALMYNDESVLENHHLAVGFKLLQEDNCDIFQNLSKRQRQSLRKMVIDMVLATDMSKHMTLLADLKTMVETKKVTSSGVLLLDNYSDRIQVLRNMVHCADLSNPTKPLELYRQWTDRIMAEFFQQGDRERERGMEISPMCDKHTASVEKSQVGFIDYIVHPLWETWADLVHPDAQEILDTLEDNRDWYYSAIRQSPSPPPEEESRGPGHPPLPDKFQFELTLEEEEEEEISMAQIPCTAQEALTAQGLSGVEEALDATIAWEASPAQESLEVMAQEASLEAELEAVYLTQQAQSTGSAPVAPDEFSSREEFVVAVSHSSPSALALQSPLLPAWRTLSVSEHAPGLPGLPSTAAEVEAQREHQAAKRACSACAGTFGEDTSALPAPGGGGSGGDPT
# Summary of the method: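 Cell-free recombinant human PDE4A1 with fluorescent substrate; product separated by electrophoretic mobility shift, 1 h. Screened at 25 uM, then up to 50 uM in concentration-response; loss of signal fitted against DMSO.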
# [7] = molecular target: human Matrix Metalloproteinase-7 (MMP7), MMP7 (gene 4316) (UniProt P09237); test: NVS_ENZ_hMMP7: NovaScreen (NVS) Enzymatic Assay for human Matrix Metalloproteinase-7 (MMP7) (AID 2283183)
# Sequence of human Matrix Metalloproteinase-7 (MMP7), MMP7 (gene 4316) (P09237 whole entry, looked up): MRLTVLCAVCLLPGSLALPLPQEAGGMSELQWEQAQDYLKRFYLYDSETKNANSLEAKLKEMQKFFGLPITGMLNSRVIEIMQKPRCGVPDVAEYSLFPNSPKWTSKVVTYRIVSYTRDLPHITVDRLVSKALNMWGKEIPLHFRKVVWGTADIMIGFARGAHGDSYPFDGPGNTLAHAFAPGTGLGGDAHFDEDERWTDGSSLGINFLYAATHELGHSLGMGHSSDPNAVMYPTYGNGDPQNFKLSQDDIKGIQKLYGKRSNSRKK
# Summary of the method: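 Cell-free fluorescence enzymatic assay read 1 h after compound addition, activity loss analyzed against DMSO. Primary duplicate testing at 25 uM; compounds meeting threshold rerun in singleton concentration-response up to 50 uM.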
# [8] = molecular target: human Mitogen- and Stress-activated Protein Kinase-1 (Msk1), RPS6KA5 (gene 9252) (UniProt O75582); test: NVS_ENZ_hMsk1: NovaScreen (NVS) Enzymatic Assay for human Mitogen- and Stress-activated Protein Kinase-1 (Msk1) (AID 2283187)
# Sequence of human Mitogen- and Stress-activated Protein Kinase-1 (Msk1), RPS6KA5 (gene 9252) (O75582 whole entry, looked up): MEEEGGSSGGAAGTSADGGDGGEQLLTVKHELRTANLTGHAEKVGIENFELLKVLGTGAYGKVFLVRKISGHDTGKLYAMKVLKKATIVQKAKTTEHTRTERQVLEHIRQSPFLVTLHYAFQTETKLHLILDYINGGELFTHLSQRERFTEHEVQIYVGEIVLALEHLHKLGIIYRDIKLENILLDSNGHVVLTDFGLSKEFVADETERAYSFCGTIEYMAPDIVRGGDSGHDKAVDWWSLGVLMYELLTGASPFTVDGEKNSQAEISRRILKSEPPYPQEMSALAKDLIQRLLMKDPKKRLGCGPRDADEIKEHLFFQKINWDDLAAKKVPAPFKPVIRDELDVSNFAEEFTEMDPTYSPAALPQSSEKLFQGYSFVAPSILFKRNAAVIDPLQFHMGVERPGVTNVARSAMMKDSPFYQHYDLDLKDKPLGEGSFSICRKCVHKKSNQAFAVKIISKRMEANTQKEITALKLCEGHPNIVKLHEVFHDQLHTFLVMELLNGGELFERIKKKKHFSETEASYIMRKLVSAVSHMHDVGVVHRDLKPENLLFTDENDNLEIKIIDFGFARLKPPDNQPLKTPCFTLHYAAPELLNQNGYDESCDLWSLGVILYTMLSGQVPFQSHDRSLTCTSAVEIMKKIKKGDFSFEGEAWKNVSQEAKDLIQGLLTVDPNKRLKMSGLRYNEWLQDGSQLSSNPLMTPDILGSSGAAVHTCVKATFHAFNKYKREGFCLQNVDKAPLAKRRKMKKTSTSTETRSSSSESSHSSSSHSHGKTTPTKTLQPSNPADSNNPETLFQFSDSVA
# Summary of the method: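 Recombinant kinase with fluorescent substrate; product separated by electrophoretic mobility shift, read 1 h after dosing. Screened in duplicate at 25 uM; hits (e.g. ≥30% inhibition) tested in concentration–response up to 50 uM. DMSO baseline.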
# [9] = molecular target: human NIMA (Never In Mitosis Gene A)-Related Kinase 2 (NEK2), NEK2 (gene 4751) (UniProt P51955); test: NVS_ENZ_hNEK2: NovaScreen (NVS) Enzymatic Assay for human NIMA (Never In Mitosis Gene A)-Related Kinase 2 (NEK2) (AID 2283188)
# Summary of the method: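 Cell-free NEK2 enzyme activity after 1 h exposure, read by fluorescence with electrophoretic mobility shift separating substrate and product. Primary screen in duplicate at 25 uM; actives then run as concentration series. Loss of signal versus DMSO scored.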
# [10] = molecular target: human p21 Activated Kinase 4 (PAK4), PAK4 (gene 10298) (UniProt O96013); test: NVS_ENZ_hPAK4: NovaScreen (NVS) Enzymatic Assay for human p21 Activated Kinase 4 (PAK4) (AID 2283189)
# Sequence of human p21 Activated Kinase 4 (PAK4), PAK4 (gene 10298) (O96013 whole entry, looked up): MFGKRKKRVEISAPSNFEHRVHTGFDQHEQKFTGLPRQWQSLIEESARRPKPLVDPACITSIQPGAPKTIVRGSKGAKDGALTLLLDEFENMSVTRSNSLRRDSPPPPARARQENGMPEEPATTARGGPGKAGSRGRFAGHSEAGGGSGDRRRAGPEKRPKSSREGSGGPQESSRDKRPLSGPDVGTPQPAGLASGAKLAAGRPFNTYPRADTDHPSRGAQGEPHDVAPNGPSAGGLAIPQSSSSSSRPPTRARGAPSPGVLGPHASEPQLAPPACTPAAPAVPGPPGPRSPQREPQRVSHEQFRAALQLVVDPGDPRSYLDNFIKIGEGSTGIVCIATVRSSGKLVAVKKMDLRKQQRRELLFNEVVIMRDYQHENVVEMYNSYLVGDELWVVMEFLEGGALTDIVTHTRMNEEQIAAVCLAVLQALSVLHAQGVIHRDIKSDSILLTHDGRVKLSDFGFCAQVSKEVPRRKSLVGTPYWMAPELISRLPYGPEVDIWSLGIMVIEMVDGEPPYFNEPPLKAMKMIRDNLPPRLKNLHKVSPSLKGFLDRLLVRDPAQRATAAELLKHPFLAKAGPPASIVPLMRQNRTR
# Summary of the method: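 Cell-free recombinant human PAK4 activity assay; fluorescent substrate and product separated by electrophoretic mobility shift, read 1 h after dosing. Initially tested in duplicate at 25 uM, relative to DMSO baseline.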
compound,measurement,setting,value
C=CCC1=C(C)C(OC(=O)C2C(C=C(C)C)C2(C)C)CC1=O (centres undefined),AC50,[1],8.92 µM (active)
same,AC50,[2],0.793 µM (active)
CC1COC(Cn2cncn2)(c2ccc(Oc3ccc(Cl)cc3)cc2Cl)O1 (centres undefined),outcome,[2],inactive
CCCCNC(=O)n1c(NC(=O)OC)nc2ccccc21,outcome,[2],inactive
CO/C=C(/C(=O)OC)c1ccccc1Oc1cc(Oc2ccccc2C#N)ncn1,outcome,[3],inactive
same,outcome,[4],inactive
same,outcome,[5],inactive
same,AC50,[6],14 µM (active)
same,outcome,[6],inactive
COC(=O)C=C(C)OP(=O)(OC)OC,outcome,[5],inactive
CON(C)C(=O)Nc1ccc(Cl)c(Cl)c1,AC50,[6],3.85 µM (active)
CNC(=S)S,outcome,[7],inactive
same,outcome,[5],inactive
same,outcome,[8],inactive
CC(C)C1(C)N=C(c2nc3ccccc3cc2C(=O)O)NC1=O (centres undefined),outcome,[1],inactive
CCNc1nc(Cl)nc(NC(C)C)n1,AC50,[6],1.22 µM (active)
N#Cc1cc(Br)c(O)c(Br)c1,outcome,[7],inactive
CCOC(=O)CC(SP(=S)(OC)OC)C(=O)OCC (centres undefined),outcome,[2],inactive
same,outcome,[6],inactive
CCCN(CCC)c1c([N+](=O)[O-])cc(S(N)(=O)=O)cc1[N+](=O)[O-],outcome,[8],inactive
same,outcome,[9],inactive
same,outcome,[10],inactive
same,outcome,[6],inactive
COc1nc(NC(C)C)nc(NC(C)C)n1,AC50,[6],13.4 µM (active)
CCNc1nc(Cl)nc(NCC)n1,outcome,[4],inactive
same,AC50,[6],8.46 µM (active)
N#Cc1nn(-c2c(Cl)cc(C(F)(F)F)cc2Cl)c(N)c1S(=O)C(F)(F)F (centres undefined),outcome,[5],inactive
COc1nc(C)nc(NC(=O)NS(=O)(=O)c2ccccc2CCC(F)(F)F)n1,outcome,[7],inactive
COc1ccc(C(c2ccc(OC)cc2)C(Cl)(Cl)Cl)cc1,outcome,[7],inactive
same,outcome,[2],inactive
O=C(O)c1nc(Cl)ccc1Cl,outcome,[5],inactive
CCCC1COC(Cn2cncn2)(c2ccc(Cl)cc2Cl)O1 (centres undefined),AC50,[1],6.45 µM (active)
CCOP(=S)(OCC)SCn1c(=O)oc2cc(Cl)ccc21,outcome,[7],inactive
same,AC50,[6],9.57 µM (active)
